KB-V1 cytotox: KB-V1 MDR subline cytotoxicity. KB-V1 MDR cells viability, CellTiter-Glo, 72 h. Potency, µM (doses to about 46.1 µM), hits mostly cytotoxic. AID 1347076. 400,000 tested, 3.4% active; further: on the % scale 0 is the no-effect control and ±100 the full control effect; nearly all actives have a fitted effect of over 60% in size
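Drug-selected KB-V1 cells, grown in DMEM lacking phenol red with 10% FBS, receive compound titrations; after three days at 37 degrees C, surviving cell ATP is quantified by CellTiter-Glo luminescence and responses normalized and curve-fitted.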
HT1080-NT tox: kills 2HG-producing HT-1080-NT fibrosarcoma cells | HT-1080-NT fibrosarcoma viability, CellTiter-Glo ATP luminescence, 48 h | Potency, µM (series often up to 46.1 µM), for inactives: top-dose activity, negative = less viability, actives largely listed as cytotoxic | 360,000 tested, 1.6% active;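 further: NT is the 2HG producing partner of a matched IDH1 knockdown line; 0% = DMSO-treated cells and -100% = media-only wells without cells; nearly all actives have a fitted effect of over 55% in size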
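Read-out is CellTiter-Glo luminescence after 10 minutes at room temperature, following 48 hours' compound treatment of HT-1080-NT cells (750 cells/well, RPMI, 5% FBS, 37 degrees C).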
SW480 rerep: induces DNA re-replication in SW480 colon adenocarcinoma cells. SW480 DNA re-replication, Hoechst DNA content imaging, 48 h. Potency, µM (doses to about 46.1 µM), for inactives: at the highest dose re-replication activation, most hits filed as activators. 340,000 tested, 1.8% active. AID 624297; further: % of control where 0% means no effect; nearly all actives have a fitted effect of over 55% in size
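Image-based read-out: total Hoechst fluorescence of nuclei (405 nm excitation, 500-530 nm emission), with hits raising the fraction of high-intensity nuclei. SW480 colon cells incubated 48 hr with compounds at 37 C.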
KB-3-1 tox: KB-3-1 parental cell cytotoxicity; KB-3-1 viability, CellTiter-Glo ATP luminescence, 72 h; Potency, µM (titrated, usually from 46.1 µM), hits mostly cytotoxic; 400,000 tested, 1.4% active; AID 1347075; further: on the % scale 0 is the no-effect control and ±100 the full control effect; nearly all actives have a fitted effect of over 60% in size
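Parental KB-3-1 viability, qHTS format: 72 h compound exposure, 37 °C; CellTiter-Glo; media-only wells and DMSO plates as controls; concentration-effect fits on corrected data.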
HT1080 IDH1KD tx: toxicity to HT-1080 IDH1 knockdown cells (counter line) | Potency, µM (titrated, usually from 46.1 µM), inactives show top-dose activity, negative = toxicity, usual class: cytotoxic | HT-1080 IDH1 knockdown viability, ATP luminescence, 48 h | 360,000 tested, 2% active | AID 686971;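 further: 0% = DMSO wells and -100% = cell-free medium wells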
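Viability of IDH1-knockdown HT-1080 fibrosarcoma cells was assessed by CellTiter-Glo after 48 h at 37 °C with titrated compound; concentration-effect curves were classified by fit quality and response size.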
MCF10A rerep: inducers of DNA re-replication in MCF 10A breast cells; MCF 10A DNA re-replication, Hoechst nuclear intensity, 48 h; Potency, µM (highest dose often 46.1 µM), without a hit: at the top dose activity, positive = re-replication, hits mostly activators; 350,000 tested, 2.9% active; further: % of control where 0% means no effect; nearly all actives have a fitted effect of over 50% in size
* marks the source's active call; other numbers are inactive results; i = inactive; ? = inconclusive; · = no result given; [ ] = remark or other dose. Most compounds without a hit are left out; they make up all but 7.9% or so of the library. The call rests on the fitted dose curve; in most records, active means well fitted curve in the direction sought with a large enough effect; inconclusive means small, poorly fitted or top-dose-only effect, or another doubt; inactive means no such curve, though single readings can be large; an effect the other way counts as inactive or inconclusive. Potency means the concentration at half of the fitted maximal effect.

SMILES | KB-V1 cytotox | HT1080-NT tox | SW480 rerep | KB-3-1 tox | HT1080 IDH1KD tx | MCF10A rerep
NC(c1csc(Nc2nncc3ccccc23)n1)C1CCCCC1 (configuration not stated) | ? | 20.6µM* | · | ? | 23.1µM* | ·
COc1cc(C(=O)Nc2nc(-c3cc(C)ccc3C)c(C)s2)ccc1OCC(=O)Nc1ccc(F)cc1 | ? | -8.1% | -6.6% | i | -10.5% | ?
C#CCn1c(=NC(=O)c2ccc(S(=O)(=O)N3CCc4ccccc4C3)cc2)sc2cc(S(N)(=O)=O)ccc21 | ? | 5.17µM* | ? | ? | 8.2µM* | 4.11µM*
COc1c(F)cc2[nH]c3c(c2c1F)CCNC3=O | ? | · | -20.5%[9.22 µM] | i | · | -2.2%
COC(=O)CSc1nc2c(c(-c3ccco3)c1C#N)CCCC2 | i | -3.1% | 0.3% | i | -0.6% | ?
COc1ccc2nc(N=NC3=C(O)CC(C)(C)CC3=O)sc2c1 | i | -17.2% | 2.06µM* | ? | ? | 23.8%
O=C(NCCCc1nc2ccccc2n1Cc1ccccc1Cl)C1CCCCC1 | i | · | · | i | · | ·
O=C(NC(c1ccc(-c2ccccc2)cc1)c1cnccn1)C1CCN(Cc2ccc(Oc3ccccc3)cc2)CC1 (configuration not stated) | i | 13µM* | · | ? | ? | ·
COc1ccc(-c2nn(-c3ccccc3)cc2CN(C)CCn2ccnc2C)c(F)c1 | 9.2µM* | 0.0% | -0.1% | i | -4.7% | 2.2%
O=C(Nc1ccc(OCC(F)(F)C(F)F)c(C(F)(F)F)c1)c1ccccc1 | ? | ? | -3.9% | i | ? | ?
COc1ccc(N(Cc2ccccc2)S(=O)(=O)c2cccc(C(=O)Nc3ccccn3)c2)cc1 | 3.66µM* | -12.9% | 13.4% | ? | -20.2% | ?
C/C(=N\Nc1nc2ccccc2[nH]1)c1ccc(C)o1 | ? | 9.5% | -0.3% | i | -0.9% | 8.4%
Cc1ccc(Cl)cc1N1CCN(C(CC(C)C)c2nnnn2CC2CCCO2)CC1 (configuration not stated) | ? | -7.8% | -3.7% | ? | -5.3% | 2.91µM*
C[n+]1ccc(C(c2c[nH]c3ccccc23)c2cc[n+](C)c3ccccc23)c2ccccc21 | i | · | · | 1.46µM* | · | ·
Cc1cccn2c(=O)c(/C=C(\C#N)C(=O)NC3CCS(=O)(=O)C3)c(N3CCC(C)CC3)nc12 (configuration not stated) | i | 0.7% | 8.2µM* | i | 1.7% | 5.8µM*
O=C(NCc1c(-n2cccc2)sc2c1CCCC2)Nc1cccc(C(F)(F)F)c1 | i | · | · | i | · | ·
Cc1[nH]c(=O)c(C#N)c(C)c1CCC(=O)NCc1cccc(C(F)(F)F)c1 | i | 11.6% | -2.5% | i | -2.5% | -1.0%
CCS(=O)(=O)c1ccc(C=NNc2nc3ccccc3o2)cc1 | 18.4µM* | 1.7% | -3.1% | i | 12.5% | 1.6%
Cc1ccc(N2C(=O)C(CC(=O)Nc3cccc(F)c3)N(CCc3ccccc3F)C2=O)cc1 (configuration not stated) | i | · | · | i | · | ·
CC(=O)N1C[C@H]2CON(C)[C@H]2C[C@H]1c1ccc(-c2cccnc2)cc1 | i | 0.8% | · | i | 15.4% | ·
COc1ccc(/C=C/C(=O)c2ccncc2)c2ccccc12 | i | ? | ? | i | ? | 11.6µM*
O=C1Cc2c([nH]c3ccc(Br)cc23)-c2ccccc2N1 | ? | -24.2% | 26.1% | ? | ? | 4.11µM*
CC1C(C#N)=C(N)OC2=C1C(=O)CC(C)(C)C2 (configuration not stated) | ? | -0.7% | -1.3% | i | 1.5% | -193.6%[0.0737 µM]
COc1cc(C(=O)Nc2nc(-c3ccc(C)cc3)cs2)ccc1OCC(=O)N1CCOCC1 | i | -19.5% | -88.3% | i | -3.5% | 21.3%
N#CC(c1ccc(Cl)cc1)c1ccc2c(C(F)(F)F)cc(C(F)(F)F)nc2n1 (configuration not stated) | ? | 10.3µM* | ? | ? | 14.6µM* | ?
SMILES | KB-V1 cytotox | HT1080-NT tox | SW480 rerep | KB-3-1 tox | HT1080 IDH1KD tx | MCF10A rerep
COc1ccc(NC(=O)CN2C(=O)C(C)Oc3ccc(C)cc32)cc1 (configuration not stated) | i | ? | ? | i | 20.6µM* | 16.0%
CCOC(=O)c1cnc(-n2nc(C)cc2C)nc1NC1CCCCC1 | 8.2µM* | ? | ? | ? | -15.3% | 20.6µM*
O=C(N/N=C\c1ccc(-c2cccc(Cl)c2)o1)C(=O)NC1CCCC1 | i | ? | -4.7% | i | 19.3% | ?
O=C(Nc1ccc2nc3n(c(=O)c2c1)CCCC3)c1cccc([N+](=O)[O-])c1 | ? | 11.2% | 1.3% | i | 1.9% | -0.3%
CCC(C(=O)N1CCN(S(C)(=O)=O)CC1)c1ccccc1 (configuration not stated) | i | 12.0% | 3.3% | i | -3.3% | -0.5%
Cc1nc(Sc2nnnn2C2CC2)c2c(-c3ccccc3)csc2n1 | i | · | · | ? | · | ·
O=C(COc1ccccc1)NNc1c2ccccc2nc2ccccc12 | 18.4µM* | -29.6% | -1.1% | i | ? | 22.5%
O=C(CCc1nc2ccccc2c(=O)[nH]1)Nc1nnc(SCc2ccccc2)s1 | i | 8.0% | -11.0% | i | 16.0% | 11.2%
C#CCN(C[C@@H]1[C@@H](OC(=O)NCCCCCC)[C@@H](OC(=O)NCCCCCC)Cn2c(=O)ccc(=O)n21)S(=O)(=O)c1ccc(C)cc1 | i | 4.61µM* | · | ? | 4.11µM* | ·
C=C1C(=O)[C@@]23[C@H](O)C[C@@H]4C(C)(C)CC[C@H](O)[C@]4(C)[C@@H]2C[C@H](O)[C@@H]1[C@H]3O | ? | -29.1% | 2.59µM* | ? | ? | 6.51µM*
COc1ccc(/C=C2\N=C(SC)N(c3ccccc3OC)C2=O)cc1 | i | 0.5% | 18.4µM* | ? | ? | ?
CCOC(=O)C(NC(=O)Nc1ccc(F)cc1)(OCC)C(F)(F)F (configuration not stated) | i | 3.8% | -4.6% | i | 7.6% | 3.7%
CCOC(=O)c1c(NC(=O)/C=C/c2ccc(OCC)cc2)sc(C)c1C | i | · | · | i | · | ·
BrC(=C\c1ccccc1)/C=N/N1CCN(c2ccccn2)CC1 | ? | -3.0% | ? | i | -27.3% | 20.6µM*
